Reference: PubChem BioAssay (Tox21)
Results filed as inconclusive are left out. Calls of active or inactive are those of the source. Unless noted, the call rests on the fitted dose curve; in most records, active means well fitted curve in the direction sought with a large enough effect in the repeat runs; inconclusive means weak or mixed curves; inactive means no such curve, though single readings can be large; an effect the other way counts as inactive or inconclusive.

Tests used:
[1] = qHTS assay to identify small molecule antagonists of the estrogen related receptor (ERR) signaling pathway from Tox21 library - cell viability counter screen (AID 1224834); further: nearly all actives have a fitted effect of over 30% in size; further: potency means the concentration at half of the fitted maximal effect
How it was run: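 Counter screen run in ERR cells (2,000 cells/well): cells pre-incubated 6 h, then treated with compounds for 17.5 h at 37 C. Fluorescence was read 30 min after CellTiter-Fluor addition.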

[2] = target: Luciferin 4-monooxygenase (Photinus pyralis) (UniProt P08659); assay: qHTS assay to identify small molecule inhibitors of firefly luciferase (AID 1224835); further: series mostly up to about 120 µM; nearly all actives have a fitted effect of over 25% in size
Chain of Luciferin 4-monooxygenase (Photinus pyralis) (P08659 whole entry, looked up): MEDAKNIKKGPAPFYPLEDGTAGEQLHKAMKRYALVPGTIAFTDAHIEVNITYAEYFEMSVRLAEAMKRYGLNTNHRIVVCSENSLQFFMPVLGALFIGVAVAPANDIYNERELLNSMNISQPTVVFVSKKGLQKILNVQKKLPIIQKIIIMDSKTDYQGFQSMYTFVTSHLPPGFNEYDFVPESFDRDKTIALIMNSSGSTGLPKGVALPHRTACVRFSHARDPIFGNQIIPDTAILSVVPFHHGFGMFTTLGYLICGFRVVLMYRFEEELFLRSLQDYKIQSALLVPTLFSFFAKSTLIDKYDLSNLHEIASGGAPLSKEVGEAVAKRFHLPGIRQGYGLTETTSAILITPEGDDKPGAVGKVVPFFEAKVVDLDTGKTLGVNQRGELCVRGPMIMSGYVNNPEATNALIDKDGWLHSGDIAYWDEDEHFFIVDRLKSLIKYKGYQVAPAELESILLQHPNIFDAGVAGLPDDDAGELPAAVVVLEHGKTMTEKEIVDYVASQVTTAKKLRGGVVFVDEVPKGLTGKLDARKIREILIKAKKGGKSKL
How it was run: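 Quantitative HTS format; KM concentrations of both substrates. Purified P. pyralis FLuc activity quantified from luminescence images.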

[3] = qHTS assay to identify small molecule antagonists of the constitutive androstane receptor (CAR) signaling pathway - cell viability counter screen (AID 1224837); further: series mostly up to about 92 µM; nearly all actives have a fitted effect of over 45% in size
How it was run: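 CITCO at 50 nM final was added alongside compounds (15 concentrations) to double-stable hCAR/CYP2B6-2.2kb HepG2 cells. Following 23 hr at 37 C, cell viability was quantified by CellTiter-Fluor fluorescence intensity.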

[4] = target: Nuclear receptor subfamily 1 group I member 3 (Homo sapiens) (UniProt Q14994); assay: qHTS assay to identify small molecule antagonists of the constitutive androstane receptor (CAR) signaling pathway (AID 1224838); further: nearly all actives have a fitted effect of over 40% in size
Chain of Nuclear receptor subfamily 1 group I member 3 (Homo sapiens) (Q14994 whole entry, looked up): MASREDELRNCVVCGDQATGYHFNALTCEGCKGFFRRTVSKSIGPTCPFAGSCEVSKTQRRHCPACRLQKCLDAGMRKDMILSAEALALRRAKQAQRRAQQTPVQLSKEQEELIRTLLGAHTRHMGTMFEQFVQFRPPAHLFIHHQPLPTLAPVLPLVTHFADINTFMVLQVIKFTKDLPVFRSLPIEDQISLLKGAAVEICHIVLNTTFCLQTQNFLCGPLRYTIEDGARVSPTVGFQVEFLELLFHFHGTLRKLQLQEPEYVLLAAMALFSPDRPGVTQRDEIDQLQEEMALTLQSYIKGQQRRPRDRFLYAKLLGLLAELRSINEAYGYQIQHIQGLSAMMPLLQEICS
How it was run: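 Inhibition of CITCO-driven (50 nM final) CYP2B6 reporter expression is measured in HepG2 cells stably carrying hCAR. Fifteen compound concentrations are applied for 24 h at 37 C, followed by luciferase luminescence.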

[5] = target: Nuclear receptor subfamily 1 group I member 3 (Homo sapiens) (UniProt Q14994); assay: qHTS assay to identify small molecule agonists of the constitutive androstane receptor (CAR) signaling pathway (AID 1224839); further: nearly all actives have a fitted effect of over 15% in size; further: potency means the concentration at half of the fitted maximal effect; on activation: series mostly up to about 92 µM
How it was run: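 In this screen, CAR-driven CYP2B6 promoter activity is measured by luminescence in HepG2-CYP2B6-hCAR cells after 24 h with test compounds and 0.75 uM PK11195 (final concentration).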

[6] = qHTS assay to identify small molecule antagonists of the estrogen related receptor signaling pathway with the pleiotropic PPARgamma coactivator (PGC) from Tox21 10K library - cell viability counter screen (AID 1224840; active means well fitted cell-killing curve with a large enough effect in the repeat runs, not every such curve was filed as active; further: nearly all actives have a fitted effect of over 40% in size; further: potency means the concentration at half of the fitted maximal effect)
How it was run: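 Readout: fluorescence intensity from CellTiter-Fluor after 30 min at 37 C/5% CO2. Preceded by 17.5 h treatment of PGC/ERR cells with DMSO-dissolved compounds, added 6 h post-seeding.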

[7] = qHTS assay to identify small molecule agonists of the estrogen related receptor signaling pathway with the pleiotropic PPARgamma coactivator (PGC) from Tox21 10K library (AID 1224842); further: nearly all actives have a fitted effect of over 15% in size
How it was run: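 PGC/ERR reporter cells (NTP line) were seeded 2,000 per well, rested 6 h at 37 C/5% CO2, then pin-dosed with compounds in DMSO for 18 h at 37 C; luciferase read by One-Glo luminescence after 30 min at room temperature.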

[8] = target: Thyrotropin receptor (Homo sapiens) (UniProt P16473); assay: qHTS assay to identify small molecule agonists of the thyroid stimulating hormone receptor (TSHR) signaling pathway (AID 1224843; calls by dose curve; further: nearly all actives have a fitted effect of over 45% in size; further: potency means the concentration at half of the fitted maximal effect)
Chain of Thyrotropin receptor (Homo sapiens) (P16473 whole entry, looked up): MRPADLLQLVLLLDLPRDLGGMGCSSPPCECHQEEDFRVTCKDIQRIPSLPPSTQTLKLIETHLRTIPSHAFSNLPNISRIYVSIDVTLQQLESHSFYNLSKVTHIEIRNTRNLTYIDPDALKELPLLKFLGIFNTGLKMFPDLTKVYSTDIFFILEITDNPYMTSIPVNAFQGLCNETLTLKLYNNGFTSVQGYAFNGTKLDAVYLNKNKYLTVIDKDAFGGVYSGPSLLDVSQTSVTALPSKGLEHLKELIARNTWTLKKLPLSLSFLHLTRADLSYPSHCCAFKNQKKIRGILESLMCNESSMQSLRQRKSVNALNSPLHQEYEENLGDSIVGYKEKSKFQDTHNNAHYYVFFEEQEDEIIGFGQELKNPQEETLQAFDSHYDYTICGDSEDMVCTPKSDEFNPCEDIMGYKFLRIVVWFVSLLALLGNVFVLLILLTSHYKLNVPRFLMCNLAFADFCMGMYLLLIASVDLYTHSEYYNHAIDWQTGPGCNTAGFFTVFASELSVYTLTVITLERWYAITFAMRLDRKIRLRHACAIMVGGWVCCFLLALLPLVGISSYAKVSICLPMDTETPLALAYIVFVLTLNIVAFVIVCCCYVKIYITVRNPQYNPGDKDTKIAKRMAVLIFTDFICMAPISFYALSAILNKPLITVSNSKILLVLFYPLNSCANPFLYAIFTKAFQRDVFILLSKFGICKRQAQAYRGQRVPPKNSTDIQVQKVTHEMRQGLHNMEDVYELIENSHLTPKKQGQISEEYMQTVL
How it was run: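 Using 15 concentrations per compound in triplicate, cAMP production was monitored in TSHR-HEK293 cells after 30 min compound incubation at RT; HTRF reagents followed, with fluorescence intensity recorded after 1 h.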

[9] = qHTS assay to identify small molecule agonists of the constitutive androstane receptor (CAR) signaling pathway - cell viability counter screen (AID 1224836); further: series mostly up to about 92 µM; nearly all actives have a fitted effect of over 45% in size
How it was run: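 Compound titrations (15 concentrations) went onto HepG2-CYP2B6-hCAR cells 4 h after seeding, alongside PK11195 at a final 0.75 uM; a 23 h, 37 C/5% CO2 incubation preceded CellTiter-Fluor viability measurement.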

[10] = qHTS assay to identify small molecule antagonists of the estrogen related receptor signaling pathway with the pleiotropic PPARgamma coactivator (PGC) from Tox21 10K library (AID 1224841; call rule not given here; further: series mostly up to about 92 µM; actives are mostly falling curves and most rising ones were filed inactive; nearly all actives have a fitted effect of over 50% in size)
How it was run: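 One-Glo luminescence, measured after half an hour at room temperature, quantified reporter output of PGC/ERR cells. These had been plated at 2,000 per well, incubated 6 h, dosed with compounds in DMSO, then kept 18 h at 37 C.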
On the % scale 0 is the no-effect control and ±100 the full control effect.

O=C(C(=O)c1ccc(Br)cc1)c1ccc(Br)cc1
inactive: viability change, negative = cytotoxic [1] -1.64% [at 19 µM] | activity change, negative = inhibition [2] 1.95% [at 23.6 µM] | activity change, negative = cytotoxicity [3] -2.27% [at 19 µM] | activity, negative = inhibition [4] 0.195% [at 19 µM] | activation [5] 2.8% [at 19 µM] | viability change, negative = cytotoxic [6] 3.02% [at 19 µM] | activation [7] 2.38% [at 19 µM] | activation [8] 3.26% [at 19 µM]

CCCCCCCCCCCCCCC1CO1 (configuration not stated)
inactive: Potency [1] | Potency [2] | Potency [9] | Potency [3] | Potency [6] | Potency [8]

Cc1ccc(C)o1
inactive: Potency [1] | Potency [2] | Potency [3] | Potency [4] | Potency [5] | Potency [6] | Potency [10] | Potency [7] | Potency [8]

CC(C)=CCCC(C)CC=O (configuration not stated)
inactive: Potency [1] | Potency [2] | Potency [9] | Potency [3] | Potency [6] | Potency [8]

CCN1CCC[C@H]1CNC(=O)c1c(OC)ccc(Br)c1OC
inactive: Potency [1] | Potency [2] | Potency [9] | Potency [3] | Potency [6] | Potency [8]

c1ccc(CNCc2ccccc2)cc1
inactive: Potency [1] | Potency [2] | Potency [3] | Potency [4] | Potency [5] | Potency [6] | Potency [8]

C=CC(=O)OCC(C)OCC(C)OCC(C)OC(=O)C=C (configuration not stated)
active: Potency [1] 61.1 µM | Potency [6] 54.5 µM
inactive: Potency [2] | Potency [9] | Potency [4] | Potency [5]

OCCC1CCCCN1 (configuration not stated)
inactive: Potency [1] | Potency [2] | Potency [9] | Potency [3] | Potency [8]

CC[C@]12CCCN3CCc4c(n(c5ccccc45)C(=O)C1)[C@@H]32
inactive: Potency [2] | Potency [6] | Potency [10] | Potency [7] | Potency [8]
active: Potency [1] 9.44 µM

NC[C@H]1O[C@H](O[C@H]2[C@H](O)[C@@H](O[C@H]3O[C@H](CO)[C@@H](O)[C@H](N)[C@H]3O)[C@H](N)C[C@@H]2N)[C@H](O)[C@@H](O)[C@@H]1O
inactive: viability change, negative = cytotoxic [1] -5.48% [at 8.39 µM] | activity change, negative = inhibition [2] 8.02% [at 10.5 µM] | activity change, negative = cytotoxicity [3] 2.42% [at 8.39 µM] | viability change, negative = cytotoxic [6] 5.71% [at 8.39 µM] | activation [7] 1.17% [at 8.39 µM] | activation [8] -0.345% [at 8.39 µM]

CC(C)(C)c1cc(CCC(=O)OCC(COC(=O)CCc2cc(C(C)(C)C)c(O)c(C(C)(C)C)c2)(COC(=O)CCc2cc(C(C)(C)C)c(O)c(C(C)(C)C)c2)COC(=O)CCc2cc(C(C)(C)C)c(O)c(C(C)(C)C)c2)cc(C(C)(C)C)c1O
inactive: Potency [1] | Potency [2] | Potency [3] | Potency [4] | Potency [5] | Potency [6] | Potency [8]

CCN(CC)CCc1nc(-c2ccccc2)no1
active: Potency [5] 9.44 µM
inactive: Potency [1] | Potency [2] | Potency [3] | Potency [6] | Potency [7] | Potency [8]

CCCCCCCCC(CO)CCCCCC (configuration not stated)
inactive: Potency [1] | Potency [2] | Potency [3] | Potency [4] | Potency [5] | Potency [10] | Potency [8]

CN1CCN(C2=Nc3ccccc3Sc3ccc(Cl)cc32)CC1
inactive: Potency [1] | Potency [9] | Potency [3] | Potency [4] | Potency [5] | Potency [6] | Potency [10] | Potency [7] | Potency [8]

Cc1ccc(C(=O)C(C)CN2CCCCC2)cc1 (configuration not stated)
inactive: Potency [1] | Potency [2] | Potency [3] | Potency [4] | Potency [5] | Potency [10] | Potency [8]

CCOC(=S)SSC(=S)OCC
inactive: Potency [1] | Potency [9] | Potency [3] | Potency [4] | Potency [5] | Potency [6] | Potency [8]

CCCCCOC(=O)COc1cc(N2C(=O)C3=C(CCCC3)C2=O)c(F)cc1Cl
inactive: Potency [1] | Potency [2] | Potency [3] | Potency [6] | Potency [8]

O=C(c1ccccc1)c1ccc2n1CCC2C(=O)O (configuration not stated)
inactive: Potency [1] | Potency [9] | Potency [3] | Potency [4] | Potency [6]

C=CCCCCCC
inactive: Potency [1] | Potency [2] | Potency [3] | Potency [5] | Potency [6] | Potency [10] | Potency [8]

NC1CCN(c2nc3c(cc2F)c(=O)c(C(=O)O)cn3-c2ccc(F)cc2F)C1 (configuration not stated)
inactive: Potency [1] | Potency [2] | Potency [3] | Potency [4] | Potency [6] | Potency [8]

CCCCCCCCCO
inactive: Potency [1] | Potency [2] | Potency [3] | Potency [5] | Potency [10] | Potency [7] | Potency [8]

O=C(c1ccc(O)cc1)c1ccc(O)cc1
inactive: Potency [1] | Potency [9] | Potency [3] | Potency [4] | Potency [6] | Potency [10] | Potency [8]

CC(C)CCCC(C)CCO (configuration not stated)
inactive: Potency [1] | Potency [2] | Potency [3] | Potency [4] | Potency [5] | Potency [6] | Potency [8]

O=[N+]([O-])c1cccc(Cl)c1Cl
inactive: Potency [1] | Potency [9] | Potency [3] | Potency [4] | Potency [5] | Potency [6] | Potency [10] | Potency [8]

CCCCc1cc2ccccc2c(OCCN(C)C)n1
inactive: Potency [1] | Potency [2] | Potency [3] | Potency [6] | Potency [8]

CCCCOc1ccc(CC(=O)NO)cc1
inactive: Potency [2] | Potency [4] | Potency [5]
active: Potency [1] 18.8 µM

CN(C(=O)CCCOc1ccc2[nH]c(=O)ccc2c1)C1CCCCC1
inactive: Potency [1] | Potency [2] | Potency [3] | Potency [6] | Potency [10] | Potency [7]
active: Potency [8] 0.335 µM
